# Measurements reported in ChEMBL document CHEMBL1157539, “Thousands of chemical starting points for antimalarial lead identification” (Nature, 2010).
# What was measured:
# Format in all cases: functional
# Plasmodium falciparum [1] = assay: GSK_TCMDC: Inhibition of Plasmodium falciparum 3D7 in whole red blood cells, using parasite LDH activity as an index of growth. Test compounds present at 2uM
# Plasmodium falciparum [2] = assay: GSK_TCMDC: Inhibition of Plasmodium falciparum Dd2 in whole red blood cells, using parasite LDH activity as an index of growth. Test compounds present at 2uM
# HepG2 = assay: GSK_TCMDC: Percent inhibition of human HepG2 cell line. Test compounds present at 10uM.
Compound,Inhibition (Plasmodium falciparum [1]) [%],Inhibition (Plasmodium falciparum [2]) [%],Inhibition (HepG2) [%]
CCCNc1nc(Nc2ccccc2C)nc2ccccc12,95,64,13
CCC(=O)NC(c1ccco1)c1cc(Cl)c2cccnc2c1O (stereo not given),89,74,58
Cc1cnn(-c2cccc(C(=O)NC3CCC(CCN4CCc5ccc(C#N)cc5CC4)CC3)c2)c1.Cl (stereo not given),94,48,24
O=C1NC(c2ccccc2)C2(CCN(CC(O)COc3cccc4ncccc34)CC2)O1 (stereo not given),92,95,5
Cl.N=C(N)NN=Cc1c2ccc(Cl)cc2c(Cl)c2ccc(Cl)cc12,100,90,28
CN(C)C1CCN(Cc2ccc(N3CCN(Cc4cccc5[nH]ccc45)CC3)nc2)CC1,80,17,11
CCCCCN1C(=O)C(c2ccccc2)(c2ccccc2)N=C1N,97,68,18
CCN1CCN(c2ccc(Nc3ccnc4ccc(Br)cc34)cc2)CC1,98,86,37
CCCN(CCC)CCCNc1ccc(C(=O)Nc2ccc(C)c(F)c2)cc1[N+](=O)[O-],100,94,33
COc1cc(OC)cc(-c2nn(-c3ccc([N+](=O)[O-])cc3Cl)c(=S)n2CC2CCCO2)c1 (stereo not given),98,98,5
Cc1nc(-c2nc(NCCc3c(C)noc3C)ncc2-c2ccsc2)sc1C,87,85,12
Cl.NC1(C(=O)O)Cc2ccc(Cl)cc2C1 (stereo not given),93,1,0
Cc1ccc(C(C)C)c(Oc2ccc3nc(N)nc(N)c3c2)c1,96,33,61
Cc1cc(-c2ccc(NC(=O)N3CCc4cc(Cl)c(N5CCN(C)CC5)cc43)cc2)ccc1C#N,100,83,100
Cc1cccc(C(=O)NC(NC(=S)Nc2cc(Cl)ccc2Cl)C(Cl)(Cl)Cl)c1 (stereo not given),94,61,0
COc1ccc2nccc([C@@H](O)CN3CCC(NC(=O)/C=C/c4ccc(F)c5ccccc45)CC3)c2c1,100,75,37
Clc1ccc(-c2cc(-c3csc(NCCN4CCCCC4)n3)on2)cc1,91,30,81
Cc1ccc2[nH]ncc2c1N(CC1CCCCC1)c1ccnc(Nc2ccc(OCC(O)CN3CC=CCC3)cc2)n1.O=CO (stereo not given),100,79,29
O=C(NCc1ccccc1)NC(CCCN1CCC(Oc2cccc(Cl)c2)CC1)c1ccc(Cl)c(Cl)c1 (stereo not given),81,57,15
O=C(Nc1cccc(OC2CCN(Cc3ccccc3)CC2)c1)Nc1cccc([N+](=O)[O-])c1.O=C(O)C(F)(F)F,100,48,10

Compound,Inhibition (Plasmodium falciparum [1]) [%],Inhibition (Plasmodium falciparum [2]) [%],Inhibition (HepG2) [%]
CC(=O)N1CCC(C(=O)Nc2ccc(-c3cccc(-c4nc5cccc(C)c5[nH]4)c3)cc2)CC1,84,27,85
CCNc1cc(C(=O)N[C@@H](Cc2ccccc2)[C@H](O)CNC2(Cc3cccc(Cl)c3)CCC2)cc(N2CCCCS2(=O)=O)c1.Cl,95,83,22
Cc1cc(OCC2CCCO2)c2cc(NC(=O)C(=O)Nc3ccc4nc(C)cc(OCC5CCCO5)c4c3)ccc2n1 (stereo not given),96,32,7
COc1ccc(Nc2nccc(N3CCC(NS(=O)(=O)c4ccc(NC(C)=O)cc4)C3)n2)cc1 (stereo not given),100,16,3
CC(C)NCc1ccc(-c2cccc(NC(=O)c3cccc(C#N)c3)c2)cc1.O=C(O)C(F)(F)F,100,78,9
CC(CN1CCN(C)CC1)C(=O)Nc1ccc(-c2ccc(-c3nc4ccccc4[nH]3)s2)cc1 (stereo not given),100,79,5
COC(=O)c1cccc(C#CCCOCCCCCCNC[C@H](O)c2cc(Cl)c(N)c(Cl)c2)c1,97,88,12
Cc1cccc2nc(-c3ccc(-c4ccc(CN5CCOCC5)cc4)cc3)[nH]c12.O=C(O)C(F)(F)F,92,86,29
Cc1ccc(-c2cncc(-c3cc(NC4CCN(Cc5ccccc5)CC4)nc(-c4ccccc4)n3)c2)cc1,100,66,0
Cc1[nH]c(C)c(C(F)(F)F)c(=O)c1-c1ccc(Oc2ccc(OC(F)(F)F)cc2)cc1,97,96,0
CC(C)N(CCOc1ccc2c(c1)N(C(=O)Nc1ccc(Cl)c(Cl)c1)CC2)C(C)C.O=C(O)C(F)(F)F,100,39,15
NC(=O)Nc1ccc2c(Nc3ccc(OCc4ccccc4)cc3)ncnc2c1,84,20,0
Cc1cc(=NN=Cc2ccccc2F)c2ccccc2[nH]1,100,81,14
CCOc1ccc2c(N/N=C/c3cccc([N+](=O)[O-])c3)cc(C)nc2c1,100,97,4
N=C(N)c1ccc(Nc2nccc(Nc3nc(-c4ccccc4)cs3)n2)cc1.O=C(O)C(F)(F)F,96,75,13
COc1ccc2nc(C)cc(NCc3ccc4ccccc4c3)c2c1.Cl,100,75,21
Nc1nc(N)c2c(ccc3ccccc32)n1,98,20,60
Cc1cnc(Nc2ccccc2)nc1N[C@@H](CCCN)C(=O)Nc1ccccc1.O=C(O)C(F)(F)F,100,0,0
CC(C)c1ccc(CN2CCC(NC(=O)c3ccc(-c4cccc(Cl)c4)s3)CC2)cc1.O=C(O)C(F)(F)F,82,6,50
CCn1c(-c2nonc2N)nc2c(-c3cccc(NC(=O)Nc4ccc(C#N)cc4)c3)ncc(OCCCN)c21.O=C(O)C(F)(F)F,85,80,1

Compound,Inhibition (Plasmodium falciparum [1]) [%],Inhibition (Plasmodium falciparum [2]) [%],Inhibition (HepG2) [%]
Cc1cc(N)nc2ccc(-c3ccc(CCN)cc3)cc12,100,48,31
COC(=O)c1sc2ccccc2c1NC(=O)c1ccc(C)c(C)c1,88,48,4
CCOc1ccc(C(=O)Nc2nonc2-c2ccc(OC)c(OC)c2)cc1,95,42,7
COc1ccc2c(=O)c(-c3ccc(OC(F)(F)F)cc3)c(C)[nH]c2c1,97,96,0
COc1ccc(NC(=O)Nc2cccc(-c3ccncc3)c2)cc1N1CCN(C)CC1,98,57,9
COc1ccc(NC(=O)[C@H](Cc2ccccc2)Nc2cc(C)nc(Nc3ccccc3)n2)cc1.O=C(O)C(F)(F)F,100,92,0
NCc1cccc(-c2ccc3ccnc(N)c3c2)c1,100,96,7
CN(CCCNCc1cccc2ccccc12)CCCNCc1cccc2ccccc12.Cl,100,94,93
CC(C)CNCc1ccc(-c2ccc(CNC3CCN(Cc4ccccc4)CC3)cc2)cc1.O=C(O)C(F)(F)F,100,96,16
Fc1ccccc1C=NN=c1cc[nH]c2ccc(C(F)(F)F)cc12,100,61,5
C/C=C/COc1ccc2ccccc2c1CNCCCCCCCCNCc1c(OC/C=C/C)ccc2ccccc12.CS(=O)(=O)O.O,87,86,100
COc1cc(NC(=O)/C=C/c2cc(F)cc(F)c2F)cc(OCCN2CCCCC2)c1.O=C(O)C(=O)O,100,80,10
O=C(Nc1ccc(OC2CCN(Cc3ccc(F)cc3)CC2)c(Cl)c1)c1ccsc1.O=C(O)C(F)(F)F,94,90,5
O=C(Nc1ccc(Cn2ncc(N3CCCNCC3)c(Cl)c2=O)cc1)Nc1cccc(Oc2ccccc2)c1.O=C(O)C(F)(F)F,81,41,8
CC1CN(CCCn2c3ccccc3c3ccc(C(=O)CCCN(C)C)cc32)CC(C)N1.Cl (stereo not given),100,6,26
O=C(Nc1ccc(Cl)cc1)c1ccc(CN2CCCN(Cc3ccsc3)CC2)cc1.O=C(O)C(F)(F)F,88,1,48
CNc1nc(N/N=C/c2cc([N+](=O)[O-])c(Cl)cc2Cl)nc(Nc2cccc(C(F)(F)F)c2)n1,100,97,13
COc1ccc2ncc(F)c(CCN3C[C@H](CNCc4cc(C#N)c5c(c4)OCCO5)[C@H](O)C3)c2n1.Cl,100,64,7
CCCCC(=O)N(CCOC)Cc1ccc(-c2ccc(CNCCC)cn2)cc1.O=C(O)C(F)(F)F,99,68,30
Cl.O=C(Nc1ccc(C(=O)Nc2ccc(C3=NCCN3)cc2)cc1)Nc1ccc(C2=NCCN2)cc1,94,95,0
